Assay outcomes (PubChem)
PAX8 inh HTS: inhibitors of PAX8-driven TPO luciferase reporter, primary screen, RMG-I cells, single concentration | SteadyGlo, 24 h | inhibition, % at 12.6 µM | 1.2% of 360,000 active;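 active = mean replicate inhibition at least 60% with every replicate also reaching 60%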;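 also: luciferase light reporting Pax8 driven TPO promoter activity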
LGR2 antag: inhibitors of bursicon-induced LGR2 CRE-luciferase signal, primary screen, cell-based, HEK293, CRE-luciferase reporter, bursicon stimulation. 0.35% of 380,000 active. bursicon-stimulated, 4 h. Drosophila bursicon receptor LGR2 (rickets). inhibition, % at 9.99 µM;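 active = drop in luminescence signal, shown as inhibition above about 50% in the replicate tests, limit read from the data, passing the limit was not always enough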;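 also: agonist challenge used bursicon conditioned medium at about half maximal strength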
CF NFkB inh: inhibitors of PAF-induced NF-kB signaling, primary screen, cell-based, GFP fluorescence, uHTS; KKLEB NF-kB-GFP reporter, GFP fluorescence overnight; 0.86% of 360,000 active; inhibition, % at 5 µM;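 active = at least 50% inhibition at 5 µM, scaled per plate between neutral and stimulator controls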;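 also: PAF is a Pseudomonas aeruginosa culture filtrate used as stimulus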
Shn3 inh set2: reduction of Shn3 3'UTR firefly luciferase signal, primary screen, Schnurri-3 inhibitor project, cell-based, Clone20 osteoblasts, set 2. Clone20 osteoblast Shn3 3'UTR firefly luciferase, 24 h. inhibition, % at 12.5 µM. 0.52% of 360,000 active;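 active = mean inhibition of at least 75% with every replicate also reaching 75%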
KKLEB cytotox: cytotoxicity in KKLEB CF airway cells, primary screen, cytotoxicity control for CF NF-kB inhibitor project, cell-based, uHTS, fluorescence assay plates; KKLEB CF airway cells viability, ATPlite luminescence, overnight; stronger effect = lower value; cells stimulated with P. aeruginosa culture filtrate; activity change (cytotoxicity), % at 5 µM; 0.36% of 360,000 active; AID 602141, 2011;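 active = corrected activity change at or below -50% at 5 µM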
EWS-Fli block: EWS/Fli-driven NR0B1 reporter inhibitors, primary screen, A673 cells, NR0B1 luciferase, luminescence, MLPCN library. AID 651661, 2012. inhibition, % at 12.6 µM. 0.67% of 350,000 active. viability-normalised;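 active = mean inhibition of at least 50% after viability correction, with every replicate also passing that limit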;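 also: firefly luciferase signal divided by Alamar Blue viability fluorescence both relative to DMSO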
A number is an active result; 0 = inactive; - = no result shown. Most compounds without a hit are left out; they make up all but 2% or so of the library.

SMILES | PAX8 inh HTS | LGR2 antag | CF NFkB inh | Shn3 inh set2 | KKLEB cytotox | EWS-Fli block
CCCCCCCCCCCCCCCC[n+]1cccc2ccccc21 | 109 | 0 | 66 | 92 | -68 | 89
COc1ccc2nc(NC(=O)c3ccc([N+](=O)[O-])o3)sc2c1 | 0 | 0 | 66 | 0 | 0 | 0
CN1c2ccc(C3=CCCCC3)cc2[C@H]2[C@H](CCN2C(=O)C2CCC2)[C@@H]1CO | 69 | 0 | - | - | - | 0
CO[C@H](CN(C)Cc1ccc2c(c1)OCO2)[C@H](C)CN(C(=O)Nc1ccc(F)cc1)[C@@H](C)CO | - | 0 | - | - | - | 0
C[C@H]1CCCCO[C@H](CN(C)C(=O)Nc2ccc(C(F)(F)F)cc2)[C@@H](C)CN([C@@H](C)CO)C(=O)c2cc(NC(=O)Nc3ccc(C(F)(F)F)cc3)ccc2O1 | 0 | 0 | - | - | - | 0
CN1CCN(C(=O)c2ccccc2NC(=O)c2sc3ccccc3c2Cl)CC1 | 0 | 0 | 0 | 0 | 0 | 0
c1ccc2cc(CCO[C@H]3CCCCO3)ncc2c1 | 0 | 55.3 | 0 | 0 | 0 | 0
C[C@H](CO)N1C[C@H](C)[C@@H](CN(C)Cc2ccc(Cl)c(Cl)c2)OCCCC[C@H](C)Oc2ccc(NC(=O)Nc3ccc4c(c3)OCO4)cc2C1=O | - | 0 | - | - | - | 0
C[C@H](CO)N1C[C@H](C)[C@H](CN(C)C(=O)Nc2ccc3c(c2)OCO3)OCCCC[C@H](C)Oc2ccc(NC(=O)C3CCCCC3)cc2C1=O | - | 57 | - | - | - | 0
CC1CCN(C(=O)c2ccc3c(c2NCCO)C(=O)c2ccccc2C3=O)CC1 | - | - | 0 | 0 | 0 | -
O=C(c1ccccc1)c1ccccc1N1C(=O)C=CC1=O | 0 | 0 | 78 | 93 | 0 | 0
O=C(Cc1ccc(NC(=O)C2CCN(C(=O)C3CCCCC3)CC2)cc1)Nc1ccc(C(=O)N2CCOCC2)cc1 | 67.6 | 0 | 0 | 0 | 0 | 0
c1ccc(COc2ccc(OCCN3CCCC3)cc2)cc1 | - | 0 | 0 | 0 | 0 | -
O=C(Cc1ccccc1)Nc1cccc(N2C(=O)C=CC2=O)c1 | - | 0 | 52 | 0 | 0 | 0
CC(C)NC1(C(N)=O)CCNCC1 | 0 | 0 | 0 | 87 | 0 | 0
Cc1ccccc1-c1ccc([C@H]2[C@@H](CO)N3CCCCN(C(=O)Nc4cccc(F)c4)C[C@H]23)cc1 | 99.9 | - | - | - | - | 67.0
COc1cccc(F)c1C(C[N+](=O)[O-])c1c(N)n(C)c(=O)n(C)c1=O (centres undefined) | 99.9 | 63.9 | 0 | 0 | 0 | 0
CC(C)C[C@@H](CN1CCC[C@H]1CN1C(=O)C(=O)NC[C@@H]1Cc1ccccc1)N1C[C@H](Cc2ccc(O)cc2)N(CC2CCCCCC2)C(=O)C1=O | 68.4 | 0 | - | - | - | 0
COc1ccc2c3c([nH]c2c1)[C@H](CO)N(S(=O)(=O)c1cn(C)cn1)CC31CCN(Cc2ccccc2F)CC1 | - | 0 | - | - | - | 0
Cn1nc(C(C)(C)C)cc1C(=O)N1CCCCC1c1cc(C(=O)Nc2cccc3c2CCCC3)no1 (centres undefined) | 0 | - | 0 | 80.9 | 0 | 0
CC(C)NC(=O)Nc1ccc2c(c1)C(=O)N([C@H](C)CO)C[C@@H](C)[C@@H](CN(C)S(=O)(=O)c1ccc(Cl)cc1)O2 | 0 | 0 | - | - | - | 0
CNC(=S)N/N=C/c1ccc(-c2cccc(C(=O)O)c2)o1 | 0 | 65 | 0 | 0 | 0 | 0
C[C@@H]1CCCCO[C@H](CN(C)C(=O)Nc2cccc3ccccc23)[C@H](C)CN([C@H](C)CO)C(=O)c2cc(N(C)C)ccc2O1 | 0 | 0 | - | - | - | 0
